HADH2 inh – HADH2 (human) dehydrogenase inhibition; Q99714; recombinant HADH2, NADH fluorescence, beta-hydroxybutyryl-CoA; Potency, µM (titrated, usually from 57.1 µM), for the others: top-dose activity change, negative = inhibition, actives largely listed as inhibitors; 3.4% of 73,000 active; AID 886; note: potency is the fitted concentration of half-maximal effect; % is set by controls: 0 for no effect and ±100 for the full control effect; nearly all actives have a fitted effect of over 60% in size
Target sequence (Q99714 whole entry, looked up, one chain of several): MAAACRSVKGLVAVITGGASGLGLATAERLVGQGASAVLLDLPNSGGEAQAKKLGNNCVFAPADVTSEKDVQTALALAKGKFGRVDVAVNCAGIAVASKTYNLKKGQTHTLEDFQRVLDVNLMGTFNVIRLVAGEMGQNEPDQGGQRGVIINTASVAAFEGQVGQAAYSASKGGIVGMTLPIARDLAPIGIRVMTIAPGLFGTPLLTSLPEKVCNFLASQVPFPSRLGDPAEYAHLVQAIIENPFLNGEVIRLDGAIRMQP
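E. coli-expressed His-tagged HADH2 tested at 20 nM in alkaline Tris buffer (pH 9.0); oxidation of 90 uM beta-hydroxybutyryl-CoA with 1 mM NAD+ tracked fluorimetrically for 4 min.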
A350 fluor – A350 region autofluorescence. AID 590. 11% of 59,000 active. Compound autofluorescence, 340/450 nm, Alexa 350 dye-equivalents; hits give high values. max dye-equivalent concentration, M; in the data active = max dye-equivalent concentration above about 10 nM; inconclusive = mostly about 1.1 nM to 9.6 nM
AID923 – qHTS Assay for Allosteric/Competitive Inhibitors of Caspase-1: Spectroscopic Profiling in AFC Spectral Region; Potency, µM (doses to about 57.5 µM), for the others: at the highest dose fluorescence increase, usual class: activators; 1.1% of 75,000 active; compound fluorescence, AFC spectral region (405/520 nm); AID 923, 2007; note: potency is the fitted concentration of half-maximal effect; 0% is about no effect
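Compound autofluorescence profiled at 405 nm ex/520 nm em during kinetic caspase 1 run (50 nM enzyme, 5 uM Ac-WEHD-AFC, HEPES pH 7.5, 10 mM DTT). Titration up to 57 uM; baseline from regression intercept, normalized to AFC standard curve.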
HSD17B inhib – HSD17B dehydrogenase inhibition; recombinant HSD17B10, NADH fluorescence kinetic; Potency, µM (top dose mostly 57.1 µM), for inactives: at the top dose activity change, negative = inhibition, usual class: inhibitors; 7.6% of 75,000 active;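 note: the protocol describes HADH2 (HSD17B10) and not the HSD17B4 of the title; potency is the fitted concentration of half-maximal effect; % is set by controls: 0 for no effect and ±100 for the full control effect; nearly all actives have a fitted effect of over 70% in size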
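Activity followed as NADH fluorescence increase (ex 360, em 450 nm) every 30 seconds for 4 min, using final 90 uM beta-hydroxybutyryl CoA and 1 mM NAD+. Recombinant His-tagged enzyme, 20 nM, pH 9.0 Tris buffer, 15 min compound preincubation.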
4MU fluor – 4-MU region autofluorescence | 11% of 59,000 active | max dye-equivalent concentration, M | compound autofluorescence, 340/450 nm, 4-MU equivalents; hits give high values | AID 589; in the data active = max dye-equivalent concentration above about 10 nM; inconclusive = mostly about 1.1 nM to 9.6 nM
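Compounds in 100 mM Tris, pH 8.0, sat 15 min at room temperature before fluorescence was read at 340 nm excitation/450 nm emission; a per-plate six-point 4-MU standard curve converted signals to dye-equivalent concentration at each compound concentration.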
CRE-bla Fsk – CRE-bla signaling modulation under forskolin stimulation; 2.5% of 71,000 active; CHO CRE-bla reporter (cAMP response element driving beta-lactamase), forskolin EC10, beta-lactamase ratio; Potency, µM (doses to about 38.2 µM), for inactives: at the highest dose activity change, negative = inhibition, actives largely listed as activators; active = well fitted activation curve with a large enough effect in the signal ratio, with a control signal flat, not every such curve was filed as active; inconclusive = small, poorly fitted or top-dose-only effect, or effect the other way, or a change in a side signal; the % refers to the signal ratio; note: potency is the fitted concentration of half-maximal effect; % of control where 0% means no effect
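Beta-lactamase reporter under a cAMP responsive element in CHO cells; compounds tested in titration series against EC10 NKH 477, 3 h at 37 °C. Read-out: CCF4 FRET ratio 460nm/530nm (excitation 405nm) giving %Activity, fitted to AC50.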
Active calls of the source: *; i = inactive; ? = inconclusive; . = no result shown; [ ] = dose if it differs, or a comment. Sampled rows, rich in hits. Any-hit rate of the full collection: about 14%. Unless noted, calls come from the whole dose curve; as a rule, active = well fitted curve in the direction sought with a large enough effect; inconclusive = small, poorly fitted or top-dose-only effect, or another doubt; inactive = no such curve, though single readings can be large; an effect the other way counts as inactive or inconclusive.

SMILES | HADH2 inh | A350 fluor | AID923 | HSD17B inhib | 4MU fluor | CRE-bla Fsk
COc1ccc(C(=O)c2ccccc2O)c(O)c1 | 5.8%[25.6 µM] | i | -3.0% | -6.6% | i | -0.4%[17.1 µM]
O=C(C1CCCO1)N1CCN(c2c3c(nc4cc(-c5ccc(F)cc5)nn24)CCC3)CC1 (configuration not stated) | 10.3% | 4.48e-08M* | 0.4% | ? | 4.51e-08M* | -3.1%
CCOC(=O)C1CCCN(c2nc(C)nc3c2oc2ccccc23)C1 (configuration not stated) | -4.1% | i | 0.1% | -0.4% | i | 0.6%
COc1cc(NC(=O)c2ccco2)c(OC)cc1NC(=O)CCC(=O)Nc1cc(C)ccc1C | 36.8% | ? | 3.8% | ? | ? | 7.8%
Cc1onc(-c2ccccc2Cl)c1C(=O)N1CCN(c2nc3ccccc3s2)CC1 | . | ? | . | . | i | .
CC(C)C[C@H](NC(=O)NCc1ccc(Cl)cc1)C(=O)O | 2.6% | i | 1.7% | 5.5% | i | 0.0%
CCC(C)(C)NC(=O)CN(C(=O)CCC(=O)Nc1cc(C)ccn1)c1ccc2c(c1)OCO2 | -10.8% | i | -0.3% | -1.2% | i | -0.6%
COC(=O)C1C(=O)c2c(n[nH]c2C)CC1(C)C (configuration not stated) | -8.4% | i | -0.3% | -2.6% | i | 1.4%
O=C(Cn1c(-c2ccccc2)noc1=O)NCc1ccccc1 | -5.0% | i | -0.1% | 4.3% | i | 10.5%
COc1cccc(C(=O)Nc2ccc(-c3nc4ccccc4o3)c(O)c2)c1 | 3.98µM* | . | 6.5% | 31.6µM* | . | 8.4%
COc1ccc2[nH]c(=O)c(CN(C(=O)c3ccccn3)c3ccccc3)cc2c1 | -19.9% | 8.99e-08M* | -1.3% | -14.8% | 7.01e-08M* | -6.4%
CCCCOC(=O)Nc1nc(C)c(C(=O)OCC)s1 | -8.6% | . | 0.4% | 2.8% | . | 11.2%
Cc1cc(C)cc(Nc2ncc3c(n2)CC(c2ccco2)CC3=O)c1 (configuration not stated) | 31.6µM* | 6.39e-07M* | 2.1% | -9.8% | 7.17e-07M* | -7.4%
O=C(Oc1ccccc1)N1CCC2(CC1)CN(c1ncccn1)C2 | 9.6% | i | 1.4% | 31.6µM* | i | -6.8%
Cc1ccc(N(C(C)C(=O)N2CCCCC2)S(C)(=O)=O)cc1C (configuration not stated) | 19.3% | i | 1.1% | 4.8% | i | 1.9%
Cc1ccc(S(=O)(=O)Nc2nc3ccccc3nc2NCc2ccco2)cc1 | ? | 1.54e-07M* | 17.2% | 31.6µM* | 1.4e-07M* | ?
COc1ccc(OC)c(C(=O)c2oc3ccccc3c2NC(C)=O)c1 | 4.4% | i | -1.0% | -1.3% | i | 10.4%
CC(C)Sc1nc2c(cnn2-c2ccc(F)cc2)c(=O)[nH]1 | 6.3% | . | -0.3% | 1.3% | . | 3.16µM*
COCCCNc1nc2c(c(=O)n(C)c(=O)n2C)n1Cc1cccc(OC)c1 | . | 6.27e-08M* | . | . | 1.24e-07M* | .
Cc1[nH]nc2c1-c1nc3ccccc3nc1C(C)(C)C2 | 31.6µM* | 2.27e-06M* | -0.7% | 25.1µM* | 1.94e-06M* | ?
CCN(CC)S(=O)(=O)c1ccc(O)c(C(=O)OCC(=O)N(C)Cc2ccccc2)c1 | -2.5% | 1.33e-08M* | 0.3% | 31.6µM* | 1.32e-08M* | -0.3%
Cc1ccc(-n2c(SCC(N)=O)nc3c([nH]c4ccccc43)c2=O)cc1 | -2.0% | . | 0.8% | 0.2% | . | 8.4%
CCOC(=O)C1=C(C)Nc2nc3ccccc3n2C1c1ccncc1 (configuration not stated) | -3.1% | 1.67e-08M* | 0.1% | 9.9% | 1.43e-08M* | 3.1%
COc1ccc2oc(C)c(C(=O)Cn3ccnc3)c2c1 | 10.4% | i | 0.6% | 4.8% | i | 25.8%
COc1ccc2c(c1)c(C(O)CN1CCN(Cc3ccc4c(c3)OCO4)CC1)c(C)n2C (configuration not stated) | -11.8% | i | 3.2% | -26.2% | i | -6.0%
SMILES | HADH2 inh | A350 fluor | AID923 | HSD17B inhib | 4MU fluor | CRE-bla Fsk
CCOC(=O)c1cc2c(=O)n(C)c3ccccc3c2s1 | 13.9% | 1.94e-08M* | -0.7% | ? | 1.9e-08M* | ?
Cc1ccc(Cl)cc1N1CCN(S(=O)(=O)c2ccc3c(c2)OCCO3)CC1 | 4.2% | i | 1.9% | -0.3% | i | 5.4%
Cc1cc2c(c(N3CCOCC3)n1)C(=O)OC2 | -16.9% | 1.73e-08M* | -0.8% | ? | 1.77e-08M* | 12.0%
O=C(Nc1cccc2ccccc12)c1ccccc1 | -6.9%[11.4 µM] | i | -3.1%[11.5 µM] | 6.6%[11.4 µM] | i | -4.9%[7.6 µM]
COc1cc([C@H]2Oc3cc([C@H]4Oc5cc(O)cc(O)c5C(=O)[C@@H]4O)ccc3O[C@@H]2CO)ccc1O | ? | . | -1.2% | 31.6µM* | . | -16.1%
CCCn1c(C)nc2c(NCc3ccccc3)nc(C)nc21 | 14.2% | . | -0.8% | -3.7% | . | 10µM*
O=C(OCC(=O)N1CCN(C(=O)c2ccco2)CC1)c1cc(-c2ccccc2)nc2ccccc12 | -25.9% | 4.94e-08M* | -0.3% | 25.1µM* | 3.63e-08M* | ?
CCCCn1cnc2sc3c(c2c1=N)CCCC3 | -3.6% | . | -0.7% | 0.7% | . | 7.5%
COc1ccccc1NC1=C(C)C(=O)CC1 | -0.8% | . | -1.7% | -4.7% | . | -4.9%
CC1(C)NC(=O)N(CC(O)Cn2nnc3ccccc32)C1=O (configuration not stated) | . | 3.4e-06M* | . | . | 3.05e-06M* | .
O=C(NCCN1CCCC1)c1ccc2c(=O)n(CCc3ccccc3)c(=O)[nH]c2c1 | 22.6% | 2.41e-08M* | 2.7% | 15.8µM* | 2.52e-08M* | -7.8%
COc1cccc(OC(=O)CSc2nnc(-c3ccccc3Br)o2)c1 | ? | i | 0.6% | 0.2% | i | ?
CCOC(=O)C(C)c1nc2ccccc2[nH]c1=O (configuration not stated) | . | 1.11e-07M* | . | . | 9.29e-08M* | .
COC(=O)c1ccc(Cn2cnc3c(cnn3-c3ccc(Cl)cc3)c2=O)o1 | 6.4% | i | 0.4% | ? | i | 6.31µM*
O=C(NCc1ccncc1)Nc1ccccc1Cl | 5.5% | . | 0.0% | 8.3% | . | -1.1%
O=C(NCc1ccc2c(c1)OCO2)c1cccc(C(=O)NCc2ccc3c(c2)OCO3)c1 | -6.3% | . | 1.5% | -14.4% | . | -6.3%
Nc1c(C(=O)NC2CCCCC2)c2nc3ccccc3nc2n1/N=C/c1ccco1 | 8.3% | 2.58e-08M* | 3.1% | ? | 1.94e-08M* | ?
N#C/C(=C\c1c[nH]c2ccccc12)C(=O)c1ccc(O)c(O)c1 | ? | i | -3.3% | 12.6µM* | i | -6.9%
O=S(=O)(c1ccccc1)N1CCN(c2ncnc3sc(-c4ccccc4)cc23)CC1 | 25.1µM* | 2.17e-07M* | 0.3% | -6.8% | 2.42e-07M* | 2.9%
CC(=O)c1cc2c(cc1NC(=O)CN1CCN(C(=O)c3ccco3)CC1)OCO2 | 17.7% | . | -0.7% | -2.9% | . | 3.3%
c1ccc(-c2noc(-c3cccc4ccccc34)n2)nc1 | ? | ? | 3.1% | 25.1µM* | ? | ?
Cc1sc2ncnc(SCc3ccco3)c2c1C | -14.1% | i | 1.1% | -19.1% | i | 25.4%
